Screening results deposited in PubChem BioAssay by National Center for Advancing Translational Sciences (NCATS).
Rows were chosen to be rich in hits. Some 5.1% of all compounds tested hit in one or more screens of this group.
Tau FP inhib = qHTS for Inhibitors of Tau Fibril Formation, Fluorescence Polarization; AID 1468, 2008; K18 P301L tau heparin fibrillization, Alexa594 FP, 6 h; actives 0.39% (n = 280,000); Potency, µM (doses to about 57.7 µM), without a hit: at the highest dose activity, negative = inhibition, hits mostly inhibitors; also: potency is read from the fitted curve at half-maximal effect; nearly all actives have a fitted effect of over 55% in size
Target sequence (P10636 561-689 P618L limits assumed): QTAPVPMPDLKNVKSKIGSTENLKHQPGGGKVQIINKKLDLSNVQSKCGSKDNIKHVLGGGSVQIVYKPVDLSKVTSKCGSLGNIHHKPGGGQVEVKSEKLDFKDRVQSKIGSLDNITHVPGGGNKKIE
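Human tau K18 […] P301L fragment, 15 uM unlabeled plus 0.24 uM Alexa 594-labeled tau (final), with compound and 20 uM heparin in 100 mM sodium acetate pH 7; 6 hr at 37 C, then Alexa 594 FP read.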
JMJD2E inh = qHTS Assay for Inhibitors of Human Jumonji Domain Containing 2E (JMJD2E); Lysine-specific demethylase 4E (Homo sapiens), B2RXH2; JMJD2E catalytic domain, FDH-coupled NADH fluorescence (FDH is formaldehyde dehydrogenase); Potency, µM (highest dose often 57.1 µM), for the others: at the highest dose activity change, negative = inhibition, most hits filed as inhibitors; actives 1.6% (n = 230,000); AID 2147, 2009; active = well fitted inhibition curve with a large enough effect, not every such curve was filed as active; inconclusive = small, poorly fitted or top-dose-only effect, or another doubt; inactive = no such curve, though single readings can be large or run the other way;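 also: potency is read from the fitted curve at half-maximal effect; 0% = wells with enzyme and -100% = buffer wells without enzyme; nearly all actives have a fitted effect of over 50% in size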
Target sequence (B2RXH2 1-337 limits assumed): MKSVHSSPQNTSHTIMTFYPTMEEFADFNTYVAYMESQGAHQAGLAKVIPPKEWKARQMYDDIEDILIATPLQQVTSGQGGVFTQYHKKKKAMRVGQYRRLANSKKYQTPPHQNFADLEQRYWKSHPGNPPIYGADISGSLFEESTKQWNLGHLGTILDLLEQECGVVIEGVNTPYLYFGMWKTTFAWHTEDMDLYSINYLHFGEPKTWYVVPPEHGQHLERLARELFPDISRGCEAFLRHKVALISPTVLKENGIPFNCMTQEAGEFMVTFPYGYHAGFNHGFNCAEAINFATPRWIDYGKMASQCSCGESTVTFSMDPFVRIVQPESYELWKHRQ
PNC assembly inh = High Content Assay for Compounds that inhibit the Assembly of the Perinucleolar Compartment. PC3M PTB-GFP, PNC prevalence imaging, 16 h; stronger effect = lower value. activity change (PNC), negative = inhibition, % at 10 µM. actives 3.1% (n = 140,000). AID 2417, 2010;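 active = readout at or below -70, meaning at least 70% loss of cells showing the perinucleolar compartment, a nuclear body marking cancer cells; inconclusive = readout between -30 and a set limit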;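 also: plate controls were DMSO wells for no effect and camptothecin positive control wells for full effect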
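PC3M cells stably expressing PTB-GFP, 750–1000 cells/well, treated 16 h at 37 °C with compound (23 nl of library stock), in duplicate. After paraformaldehyde fixation and Hoechst stain, imaged at 20x; PNC prevalence scored by image analysis.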
NPSR antagonist = qHTS Assay for Antagonists of the Neuropeptide S Receptor: cAMP Signal Transduction | Potency, µM (doses to about 38.3 µM), inactives show at the highest dose activity change, negative = inhibition, actives largely listed as inhibitors | actives 1% (n = 220,000) | CHO-NPSR cells, cAMP TR-FRET, antagonist mode; also: potency is read from the fitted curve at half-maximal effect; nearly all actives have a fitted effect of over 50% in size
Tau fibril ThT = qHTS for Inhibitors of Tau Fibril Formation, Thioflavin T Binding; actives 2.1% (n = 270,000); Microtubule-associated protein tau (Homo sapiens), P10636; Potency, µM (titrated, usually from 57.4 µM), for the others: top-dose activity, negative = inhibition, usual class: inhibitors; recombinant tau K18 P301L, heparin-induced fibrillization, ThT fluorescence; also: potency is read from the fitted curve at half-maximal effect; nearly all actives have a fitted effect of over 55% in size
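Heparin-induced fibrillization of the P301L-mutant K18 repeat-domain fragment of human tau was followed by ThT binding in quantitative high-throughput format.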
Tau fluor counter = Counterscreen qHTS for Inhibitors of Tau Fibril Formation, Fluorescence Polarization | tau K18 P301L (four-repeat tau fragment) Alexa594 fluorescence, heparin fibrillization | Potency, µM (titrated, usually from 57.7 µM), without a hit: top-dose activity change, negative = decrease | actives 0.93% (n = 280,000); also: potency is read from the fitted curve at half-maximal effect; nearly all actives have a fitted effect of over 55% in size
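Human K18 P301L tau (15 uM unlabeled plus 0.24 uM Alexa 594-labeled, final) in 100 mM sodium acetate pH 7 was mixed with compound and 20 uM heparin and incubated 6 hr at 37 C.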
Starred values were filed as active, the others as inactive; ? = inconclusive; nt = no result shown; [ ] = dose if it differs, or a comment. Unless noted, calls follow the shape of the dose curve; as a rule, active = well fitted curve in the direction sought with a large enough effect; inconclusive = small, poorly fitted or top-dose-only effect, or another doubt; inactive = no such curve, though single readings can be large; an effect the other way counts as inactive or inconclusive. Unless noted, % is scaled to controls: 0 for no effect and ±100 for the full control effect.

SMILES	Tau FP inhib	JMJD2E inh	PNC assembly inh	NPSR antagonist	Tau fibril ThT	Tau fluor counter
CC(=O)C1=C(O)C(=O)N(C)C1c1ccccc1[N+](=O)[O-] (stereo not given)	?	?	nt	6%[7.67 µM]	16µM*	-14%
NC1=NC(=O)C(Cc2ccccc2)S1 (stereo not given)	5%	9%	nt	10%	2%	4%
Cc1cc(=O)n2nc(N(C)CC(=O)NCc3ccc(Cl)cc3)sc2n1	-7%	nt	nt	nt	-1%	-3%
CCOC(=O)c1c(C)oc2c1c(CN1CCN(CCO)CC1)c(O)c1ccccc12	?	?	nt	-7%	?	?
CCCS(=O)(=O)c1c(S(=O)(=O)CCC)c2c(C)cccn2c1C(=O)OC	-2%	?	-8	17%[46.1 µM]	-6%	-5%
Cc1ccc(S(=O)(=O)N/N=C/c2cnn(C)c2C)cc1	-2%	4%	10	-2%[46.1 µM]	-4%	-1%
CCCOC(=O)c1c(N)sc2c1CCC2	-3%	-15%	-18	5%[46.1 µM]	?	-11%
CC1CCC(C(C)C)C(OCC(O)CN2CCCC(C)C2)C1 (stereo not given)	5%	-7%	nt	-8%	4%	6%
O=C(/C=C\Nc1ccc2c(c1)OCO2)c1cccs1	-6%	-2%	nt	43%	2µM*	?
CCCCOC(=O)/C(C#N)=C\c1ccc(-c2ccc(Cl)cc2)o1	-5%	nt	nt	nt	11%	-7%
CCN(CC)Cc1c(O)ccc2c(=O)c(Oc3ccccc3OC)coc12	1%	?	-80*	1%[46.1 µM]	-14%	-9%
CN=c1scc(C)n1/N=C/c1ccc(O)c(O)c1O	25µM*	7.9µM*	-7	-19%[46.1 µM]	7.1µM*	?
CCOC(=O)N1CCC(NC(=O)CCC(=O)c2ccccc2)CC1	8%	11%	?	-5%[46.1 µM]	5%	8%
CN(C)C(=O)N1CCN(C(=O)N(C)C)CC1	8%	3%	-9	-9%[46.1 µM]	10%	8%
CC(C)(C)c1nnc(N/N=C/c2cc(Br)ccc2O)n(N)c1=O	12%	22µM*	14	?	-18%	?
O=C(c1cccs1)N1CCN(Cc2ccccc2)CC1	2%	4%	-109*	8%	1%	7%
C=CCCC(=O)Nc1nc(C)c(-c2csc(Nc3ccccc3OC)n2)s1	?	?	-12	-28%[46.1 µM]	7.1µM*	13µM*[quencher]
Cc1cc2c(NC(=O)Nc3ccc(C(F)(F)F)cc3)cccc2nn1	28µM*	-25%	nt	53%	?	?
CN1c2ccccc2C(C)(C)C12C=Nc1c(ccc3ccccc13)O2 (stereo not given)	?	25µM*	-21	-17%[46.1 µM]	32µM*	?
CCc1ccc(Sc2cc(C(=O)NCCCN3CCC(C)CC3)c3ccccc3n2)cc1	-13%	nt	nt	nt	-6%	-15%
COC(=O)c1ccc(Cl)cc1NC(=O)N(C)CCc1c(C)nn(C)c1C	8%	nt	nt	nt	3%	17%
O=C(COC(=O)C12CC3CC(CC(C3)C1)C2)Nc1ncc(Cl)cc1Cl	3%	2%	-88*	-22%[46.1 µM]	-12%	-14%
Cc1ccc(C2CC(=O)N3CN(Cc4ccco4)CSC3=C2C#N)cc1 (stereo not given)	?	-26%	8	-9%[46.1 µM]	25µM*	-10%
Cc1nn(Cc2ccc(Cl)cc2)c(C)c1NC(=O)Cn1nc([N+](=O)[O-])c(Cl)c1C	-14%	8%	1	-16%[46.1 µM]	-1%	-5%
CCCCn1c(SCC(=O)N2CCOCC2)nnc1-c1ccoc1C	5%	8%	-100*	-2%[46.1 µM]	2%	2%
